Compound activity as filed in PubChem BioAssay.
In the library only some 3.7% were active in any assay of this set; here they are far more common.
A549 viability – counter-screen for Nrf2 inhibitors: cytotoxicity in A549 cells; A549 ARE-Fluc cells, CellTiter-Fluor viability, 18-24 h; Potency, µM (doses to about 46 µM), for inactives: at the highest dose activity change, negative = cytotoxicity, actives largely listed as inhibitors; 0.16% of 390,000 active; note: % is set by controls: 0 for no effect and ±100 for the full control effect
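A549 ARE-Fluc cells in 5% FBS OPTI-MEM, 5000 cells/well, rested 2 h then exposed to compounds in concentration-response for 18-24 h at 37 °C. Viability by CellTiter-Fluor fluorescence (Ex 405/Em 525) after 30 min; luciferase luminescence (BugLite, 15 min, RT) read afterwards.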
Nrf2 block – blocks Nrf2 signaling; A549 ARE-Fluc reporter, luciferase luminescence, 18-24 h; Potency, µM (titrated, usually from 46 µM), for inactives: top-dose activity change, negative = inhibition, hits mostly inhibitors; 2.1% of 360,000 active; note: % is set by controls: 0 for no effect and ±100 for the full control effect; nearly all actives have a fitted effect of over 60% in size
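Two sequential reads on A549 ARE_Fluc cells exposed to compound for 18-24 h: a CellTiter-Fluor fluorescence read for viability, then a luciferase luminescence read for Nrf2/ARE activity.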
ELG1 repair inh – ELG1-dependent DNA repair inhibition. AID 504467. Potency, µM (doses to about 46.1 µM), for the others: at the highest dose activity change, negative = inhibition, actives largely listed as inhibitors. 2.3% of 330,000 active. HEK293T ELG1-luciferase reporter, luminescence, 16 h; DNA damage induced by 5-fluorouridine; note: % is set by controls: 0 for no effect and ±100 for the full control effect; nearly all actives have a fitted effect of over 55% in size
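5-Fluorouridine DNA damage + compound/DMSO, 2,000 cells/well, 16 h, 37 °C/5% CO2. ONE-Glo, 30 min RT, luminescence. Readout = decrease in reporter signal.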
Nrf2 activator – Nrf2 pathway activation; AREc32 ARE-luciferase reporter (MCF7-derived line), luminescence, 24 h; Potency, µM (highest dose often 46.1 µM), inactives show top-dose activation, usual class: activators; 0.31% of 410,000 active; note: % of control where 0% means no effect; nearly all actives have a fitted effect of over 65% in size
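Reporter line AREc32 (ARE-Fluc), seeded overnight in OPTI-MEM with 5% FBS; compound pin-transferred, 24 hr at 37 deg C, 5% CO2; luminescent read-out.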
Active calls of the source: *; ? = inconclusive; . = no result shown. Calls come from the whole dose curve; as a rule, active = well fitted curve in the direction sought with a large enough effect; inconclusive = small, poorly fitted or top-dose-only effect, or another doubt; inactive = no such curve, though single readings can be large; an effect the other way counts as inactive or inconclusive. Potency is the fitted concentration of half-maximal effect.

SMILES	A549 viability	Nrf2 block	ELG1 repair inh	Nrf2 activator
Cc1ccc(C2NC(c3ccc4c(c3)OCO4)=CC(c3cc(Br)ccc3O)N2)cc1 (stereo not given)	1%	13%	.	.
O=C(CN(c1ccc(Cl)c(C(F)(F)F)c1)S(=O)(=O)c1ccccc1)N1CCc2ccccc2C1	11%	?	.	7%
COC(=O)c1c(NC(=O)/C=C/C(=O)O)sc(C)c1-c1ccc(C)cc1	-26%	?	-11%	20µM*
O=C(NCCSCc1cccc(Cl)c1)C1CCN(S(=O)(=O)Cc2ccccc2)CC1	-3%	-6%	.	3%
COc1ccc2c(C)c(CC(=O)N3CCN(C(=O)C4COc5ccccc5O4)CC3)c(=O)oc2c1 (stereo not given)	13%	23µM*	23µM*	0%
Cc1ccc(C(=O)CN2C(=O)c3ccccc3S2(=O)=O)cc1	-4%	21µM*	?	-3%
Clc1ccc(/C=N/Nc2nnc(Cl)c3ccccc23)cc1	-8%	-14%	?	1.3µM*
COc1cc(C(=O)NCCOc2cccc3cccnc23)cc(OC)c1OC	-8%	?	8.2µM*	-1%
Cc1cc(C)c(S(C)(=O)=O)c(Oc2cccc(C(F)(F)F)c2)n1	3%	-18%	-3%	-1%
Cc1cccc(C)c1N=Cc1c(O)n(-c2nccs2)c(=O)c2ccccc12	-17%	-23%	?	3%
CCOc1ccc(Nc2ncnc3c2cnn3Cc2ccccc2)cc1	-4%	?	?	1%
Cc1ccccc1C(=O)NC(C(N)=O)P(=O)(OC(C)C)OC(C)C (stereo not given)	1%	-23%	1%	0%
CCc1nc2ccccc2c(=O)n1NC(=O)c1c(O)c2ccccc2[nH]c1=O	-1%	4%	-27%	-1%
Cc1cc(C(C)(C)C)nc2[nH]n(-c3ccccc3)c(=O)c12	2%	-11%	?	0%
Cc1cccc(C(=O)Nc2scc(CC(C)C)c2C(=O)O)c1	?	?	6%	-1%
COc1ccc(-c2csc(=Nc3ccccc3)n2CCO)cc1	-1%	?	?	3%
Cc1ccc(N(NC(=O)C(O)(c2ccccc2)c2ccccc2)C(=O)CCl)cc1	-13%	?	21µM*	-3%
CCOc1ccc(CCNC(=O)c2ccc(Cn3c(=O)c4cccn4c4cccnc43)cc2)cc1	?	12µM*	.	-1%
COc1ccc2c(c1)CCc1c(C(=O)Nc3c(C)nn(Cc4ccccc4)c3C)noc1-2	-6%	21µM*	13µM*	-1%
O=C1CCCN2N=C(SCC(=O)Nc3cccc(C(F)(F)F)c3)SC2=N1	0%	16µM*	-18%	6%
CCN1C(=O)[C@H]2[C@@H](c3ccc(C)cc3)N[C@]3(CCCN(Cc4ccc(OC)cc4)C3=O)[C@H]2C1=O	.	.	.	0%
C[C@@H]1CN([C@@H](C)CO)C(=O)c2cc(NC(=O)Nc3ccccc3)ccc2O[C@H]1CN(C)C(=O)Nc1cccc2ccccc12	0%	8%	15µM*	0%
O=c1oc2ccccc2c(Nc2ccc(F)cc2)c1[N+](=O)[O-]	-13%	-25%	-20%	28%
Cc1ccc(NS(=O)(=O)c2ccc(-n3cccn3)cc2)c(Cl)c1	.	.	.	0%
Cc1cc(NS(=O)(=O)c2ccc(NC(=O)c3cc(-c4cccnc4)nc4ccc(Cl)cc34)cc2)no1	-3%	.	-3%	0%
SMILES	A549 viability	Nrf2 block	ELG1 repair inh	Nrf2 activator
CCCn1c(/C=C/c2ccccc2)nc2ccccc21	17%	?	?	24%
COc1ccc(NC(=O)c2ccc(S(=O)(=O)N(C)c3ccccc3)cc2)cn1	-8%	?	10µM*	0%
Cc1ccccc1N(CC(=O)N/N=C/c1ccc(Cl)cc1)C(=O)c1ccccc1	?	21µM*	-6%	1%
CCC(CO)Oc1cc(NCc2ccccc2)c2ncn(C(C)C)c2c1 (stereo not given)	1%	0%	-17%	-5%
Nc1c(Cl)ncnc1N/N=C/c1ccc2ccccc2n1	?	13µM*	?	?
CC(=O)Nc1cc(C(=O)OCC(=O)c2ccc(Cl)cc2Cl)ccc1C	-11%	?	6%	0%
CS(=O)(=O)N1CCN(c2ccccc2NC(=O)c2ccc([N+](=O)[O-])o2)CC1	0%	-14%	23µM*	8.9µM*
CCn1c(SCc2nc(-c3ccc(OC)c(OC)c3)no2)nnc1-c1cccs1	-14%	21µM*	?	4%
C/C(=N\NC(=O)c1ccc(F)cc1)c1ccccn1	?	?	?	1%
N=c1c2c(ncn1Cc1ccco1)Oc1ccc3ccccc3c1C2c1ccccc1 (stereo not given)	?	?	15µM*	4%
O=C(Cc1c[nH]c2ccccc12)NCc1ccc2c(c1)OCO2	0%	-16%	12µM*	4%
Cc1nc(N2CCN(c3ccccn3)CC2)c2c(C)c(C(=O)Nc3ccc(Cl)cc3)sc2n1	0%	?	8.2µM*	0%
Cc1ccccc1C(=O)N(Cc1nc(-c2ccc(Cl)cc2)no1)C(C)C	-5%	?	.	0%
CC(=O)Nc1ccc(C=NNc2nnc(NN=Cc3ccc(NC(C)=O)cc3)c3ccccc23)cc1	-6%	18µM*	.	3%
COc1ccc(-c2c(C3C4C=CCC(C)C4C(=O)N3Cc3ccccc3)ccc3ccccc23)cc1 (stereo not given)	-6%	21µM*	.	.
Cc1ccnc2c1ccc1c(C)ccnc12	?	?	2.3µM*	-3%
Cc1nn(Cc2ccc(Cl)cc2)c(C)c1NC(=O)c1c(-c2ccccc2)noc1C	-17%	3%	13µM*	-1%
COc1ccc(C(C(=O)NC(C)(C)C)N(C(=O)CCC(=O)Nc2cc(C)on2)c2cccc(F)c2)cc1 (stereo not given)	-4%	-28%	1%	0%
COc1ccc(/C=N/NC(=O)c2[nH]c(C)c(C(=O)N/N=C/c3ccc(OC)cc3)c2C)cc1	0%	?	21µM*	5%
COc1ccccc1N1CCN(CC(=O)Nc2ccccc2C(=O)NCCc2ccccc2)CC1	0%	15%	?	4%
Cc1ccc(-c2nc(CSCC(=O)NCCN3CCN(Cc4ccccc4)CC3)c(C)o2)cc1	-8%	?	16µM*	0%
CCc1c(C)nc2nncn2c1NCc1ccccc1	-2%	?	.	1%
Oc1ccc(/C=N\Nc2nncc(-c3ccccc3)n2)cc1	-14%	?	14%	7.1µM*
CC(C)Cn1c(N)c(C(=O)COC(=O)c2ccc(F)cc2)c(=O)n(C)c1=O	-1%	-5%	?	0%
O=C(N/N=C\C=C\c1ccco1)c1cncc(Br)c1	-3%	-23%	-7%	13µM*
NC(=O)c1ccc(NC(=O)CSc2nc3ccccc3c(=O)n2CCCN2CCOCC2)cc1	-8%	6%	?	11%
O=C(CSc1n[nH]c(-c2cccs2)n1)NCc1ccc2c(c1)OCO2	-6%	1%	2%	0%
Cc1nn(Cc2ccc(Cl)c(Cl)c2)c(C)c1NC(=O)c1cc(-c2ccc3c(c2)OCO3)on1	?	12µM*	?	4%
COc1ccc(N=c2nc(-c3ccccc3)n(-c3ccc(C)cc3)s2)cc1	-17%	?	.	.
CC(=O)c1c(C)[nH]c(C(=O)OCC(=O)NCCc2ccc(Cl)cc2)c1C	-3%	.	?	5%
